According to PubChem BioAssay (EPA / NIEHS):
Inconclusive results are not listed. The source made the active and inactive calls. How the source made its calls, unless noted: active means hit-call score of the fitted dose curve at least 0.9, where 1 is the maximum; inactive means score below 0.9.

Tests used:
[1] = CCTE_Shafer_MEA_dev_firing_rate_mean: CCTE's Neural Network Formation Assay for Mean Firing Rate, Shafer Lab (AID 2284031);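 on AC50: curve fitted for loss of firing so AC50 reflects decreased mean firing rate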
Method in brief: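 Rat primary cortical neurons were seeded on multielectrode arrays and treated from plating through day 12, with redosing at each feed. Spontaneous spiking was recorded four times; mean firing rate AUC was fitted downward against DMSO.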

[2] = CCTE_Shafer_MEA_dev_per_burst_spike_percent: CCTE's Neural Network Formation Assay for Percent of Spikes in a Burst, Shafer Lab (AID 2284032);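 on AC50: fitted as a decrease in burst spike percentage below DMSO baseline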
Method in brief: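 Rat primary cortical neurons on 16-electrode MEA wells, dosed from plating day 0 for 12 days with renewal on DIV 5 and 9; spikes-in-bursts percentage averaged over bursting electrodes, collapsed as AUC across days 5, 7, 9, 12; loss direction versus DMSO.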

[3] = CCTE_Shafer_MEA_dev_burst_rate: CCTE's Neural Network Formation Assay for Burst Rate, Shafer Lab (AID 2284042);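 on AC50: potency for loss of burst rate below DMSO control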
Method in brief: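 Cells plated, treated day 0; recorded DIV 5, 7, 9, 12; fed and re-treated DIV 5, 9. Endpoint: bursts per recording time, active-electrode well mean, trapezoidal AUC, fitted in decreasing direction against DMSO baseline.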

[4] = CCTE_Shafer_MEA_dev_per_burst_interspike_interval: CCTE's Neural Network Formation Assay for Burst Interspike Interval, Shafer Lab (AID 2284044);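 further: mean spike spacing inside bursts as AUC over recordings on days 5 7 9 12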;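 on AC50: potency for a decrease of within-burst interspike interval below DMSO level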
Method in brief: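 Primary rat cortical neurons on 48-well MEA plates, exposed from day 0 through day 12, treatment renewed at DIV 5 and 9. Within-burst interspike interval recorded days 5, 7, 9, 12, well-averaged, summarised as AUC; negative fit versus DMSO.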

[5] = CCTE_Shafer_MEA_dev_burst_duration_mean: CCTE's Neural Network Formation Assay for Mean Burst Duration, Shafer Lab (AID 2284045);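 on AC50: curve fitted for loss meaning shorter burst duration than DMSO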
Method in brief: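 Primary rat cortical neurons on 48-well 16-electrode MEA plates, exposed from day 0 with renewal at DIV 5 and 9; spontaneous activity recorded on days 5, 7, 9, 12. Well-mean burst duration across bursting electrodes, collapsed as trapezoidal AUC; DMSO baseline.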

[6] = CCTE_Shafer_MEA_dev_interburst_interval_mean: CCTE's Neural Network Formation Assay for Mean Interburst Interval, Shafer Lab (AID 2284046);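 further: well-mean interburst interval of bursting electrodes as AUC over four recording days; curve fitted for decrease in interburst interval relative to DMSO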
Method in brief: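 Developing rat cortical networks on 48-well MEAs receive compound from the day of plating. Burst intervals from each active electrode are averaged per well, and AUC over the recording days is fitted in the negative direction against DMSO.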

[7] = CCTE_Shafer_MEA_dev_inter_network_spike_interval_mean: CCTE's Neural Network Formation Assay for Mean Inter-network Spike Interval, Shafer Lab (AID 2284047)
Method in brief: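 Rat cortical cultures, 1.5 x 10^5 cells/well on 48-well MEA plates; continuous exposure days 0–12, medium and compound refreshed DIV 5, 9. Mean time between consecutive network-spike peaks; AUC across DIV 5/7/9/12; DMSO baseline, negative fitting direction.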

[8] = CCTE_Shafer_MEA_dev_network_spike_number: CCTE's Neural Network Formation Assay for Number of Network Spikes, Shafer Lab (AID 2284048);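 on AC50: fit as a loss of signal meaning fewer network spikes than DMSO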
Method in brief: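 Primary rat cortical neurons on PEI/laminin 48-well MEA plates, dosed from plating day 0 for 12 days, renewed at DIV 5 and 9. Network spike counts recorded DIV 5, 7, 9, 12, collapsed as trapezoidal AUC; DMSO baseline.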

[9] = CCTE_Shafer_MEA_dev_network_spike_peak: CCTE's Neural Network Formation Assay for Mean Number of Electrodes in Network Spike, Shafer Lab (AID 2284049);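 on AC50: fitted for loss of signal meaning fewer electrodes in network spikes than DMSO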
Method in brief: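 Network-spike peak electrode count from recordings on days 5, 7, 9 and 12 was combined as trapezoidal area under the curve. Rat cortical cultures were treated continuously from plating, with compound renewed at each feed (DIV 5, 9); fits versus DMSO.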

DIO2 (gene 1734) = assay: CCTE_GLTED_hDIO2: CCTE's human Deiodinase 2 (DIO2) Inhibition Assay, Great Lakes Toxicology and Ecology Division (GLTED) Lab (AID 2284050; active means hit-call score of the fitted dose curve at least 0.9, where 1 is the maximum)
Method in brief: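 hDIO2 enzyme + test chem, 3 h → free iodide from substrate; step 2: Sandell-Kolthoff (Ce IV reduction by As, iodide-catalysed), spectrophotometric read. Triplicate plates; DMSO = baseline.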

[10] = CCTE_Shafer_MEA_dev_active_electrodes_number: CCTE's Neural Network Formation Assay for Number of Active Electrodes, Shafer Lab (AID 2284040; active means hit-call score of the fitted dose curve at least 0.9, where 1 is the maximum;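 on AC50: potency for loss of active electrodes versus DMSO so lower counts are hits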)
Method in brief: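 Primary rat cortical neurons on 16-electrode MEA wells, exposed from day 0 through day 12 with compound renewed at DIV 5 and 9 feeds. Active electrodes (mean firing ≥5 spikes/min) counted at DIV 5, 7, 9, 12; trapezoidal AUC across days, loss-of-signal versus DMSO.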

[11] = CCTE_Shafer_MEA_dev_bursting_electrodes_number: CCTE's Neural Network Formation Assay for Number of Bursting Electrodes, Shafer Lab (AID 2284043; active means hit-call score of the fitted dose curve at least 0.9, where 1 is the maximum;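 on AC50: potency is for loss of bursting electrodes relative to DMSO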)
Method in brief: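 Primary rat cortical neurons plated on 16-electrode MEA wells, exposed from day 0 with compound renewed at DIV 5 and 9. Electrodes bursting ≥1 burst per 2 min counted on days 5, 7, 9 and 12; trapezoidal AUC across days, fitted for loss versus DMSO.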

[12] = CCTE_Deisenroth_AIME_384WELL_CTox_Active: Cytotoxicity Assessment (CTOX) in CCTE's 384-well Estrogen Receptor Transactivation Assay with AIME metabolic competence (metabolism positive), Deisenroth Lab (AID 2284037; active means hit-call score of the fitted dose curve at least 0.9, where 1 is the maximum;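 further: chemicals first conditioned 2 h by alginate-bound induced rat liver S9 before cells; activity means signal loss indicating cell death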)
Method in brief: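 Chemicals pre-incubated 2 hours with alginate-immobilised phenobarbital/beta-naphthoflavone-induced male Sprague Dawley rat liver S9, then conditioned medium applied 24 hour to VM7Luc4E2 cells. Viability by fluorogenic protease substrate; 10-point series 0.002 - 200 uM.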

[13] = CCTE_Deisenroth_AIME_384WELL_CTox_Inactive: Cytotoxicity Assessment (CTOX) in CCTE's 384-well Estrogen Receptor Transactivation Assay without AIME metabolic competence (metabolism negative), Deisenroth Lab (AID 2284039; active means hit-call score of the fitted dose curve at least 0.9, where 1 is the maximum;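 further: cell viability via live-cell protease substrate cleaved to fluorescent probe; cells exposed 24 h to medium preincubated 2 h with alginate-water beads without S9; loss of fluorescence signal means loss of viability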)
Method in brief: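 Metabolism-negative arm: chemicals (10-point, 0.002 - 200 uM) preincubated 2 h with alginate-water lids, medium moved onto VM7Luc4E2 cells for 24 h. Fluorescent live-cell protease readout; bidirectional curve fit.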

[14] = target: Estrogen receptor (Homo sapiens) (UniProt P03372); assay: CCTE_Deisenroth_AIME_384WELL_LUC_Shift: CCTE's 384-well Estrogen Receptor Transactivation Assay with AIME metabolic competence data shift (ERTA luciferase; difference in metabolism positive and negative), Deisenroth Lab (AID 2284041);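 further: shift is response with S9 minus without S9 so positive means metabolism raised ER signal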
Method in brief: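 Chemicals (0.002–200 uM, 10 points) pre-incubated 2 h with alginate-encapsulated induced male Sprague Dawley rat liver S9 or S9-free, then medium applied 24 h to VM7Luc4E2 cells; luciferase. Endpoint is per-concentration difference, S9-positive minus negative.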

[15] = target: Estrogen receptor (Homo sapiens) (UniProt P03372); assay: CCTE_Deisenroth_AIME_384WELL_LUC_Active: CCTE's 384-well Estrogen Receptor Transactivation Assay with AIME metabolic competence (ERTA luciferase; metabolism positive), Deisenroth Lab (AID 2284030; active means hit-call score of the fitted dose curve at least 0.9, where 1 is the maximum)
Method in brief: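 Chemicals (10-point, 0.002-200 uM) were first incubated 2 hours with alginate-immobilized induced male Sprague Dawley rat liver S9. The conditioned medium was then applied to VM7Luc4E2 cells for 24 hours, with ER luciferase induction read by luminescence relative to 17beta-estradiol.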

[16] = target: Estrogen receptor (Homo sapiens) (UniProt P03372); assay: CCTE_Deisenroth_AIME_384WELL_LUC_Inactive: CCTE's 384-well Estrogen Receptor Transactivation Assay without AIME metabolic competence (ERTA luciferase; metabolism negative), Deisenroth Lab (AID 2284038; active means hit-call score of the fitted dose curve at least 0.9, where 1 is the maximum;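 further: VM7Luc4E2 breast cells given medium preincubated 2 h with S9-free microspheres; hits raise estrogen receptor luciferase signal so potencies reflect agonists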)
Method in brief: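 Metabolism-negative mode: chemicals (10-point, 0.002–200 uM) held 2 h with alginate-water microspheres, then conditioned medium applied to VM7Luc4E2 cells for 24 h. Luciferase induction referenced to 17beta-estradiol.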

Measured: AC50

Sequence of Estrogen receptor (Homo sapiens) (P03372 whole entry, looked up): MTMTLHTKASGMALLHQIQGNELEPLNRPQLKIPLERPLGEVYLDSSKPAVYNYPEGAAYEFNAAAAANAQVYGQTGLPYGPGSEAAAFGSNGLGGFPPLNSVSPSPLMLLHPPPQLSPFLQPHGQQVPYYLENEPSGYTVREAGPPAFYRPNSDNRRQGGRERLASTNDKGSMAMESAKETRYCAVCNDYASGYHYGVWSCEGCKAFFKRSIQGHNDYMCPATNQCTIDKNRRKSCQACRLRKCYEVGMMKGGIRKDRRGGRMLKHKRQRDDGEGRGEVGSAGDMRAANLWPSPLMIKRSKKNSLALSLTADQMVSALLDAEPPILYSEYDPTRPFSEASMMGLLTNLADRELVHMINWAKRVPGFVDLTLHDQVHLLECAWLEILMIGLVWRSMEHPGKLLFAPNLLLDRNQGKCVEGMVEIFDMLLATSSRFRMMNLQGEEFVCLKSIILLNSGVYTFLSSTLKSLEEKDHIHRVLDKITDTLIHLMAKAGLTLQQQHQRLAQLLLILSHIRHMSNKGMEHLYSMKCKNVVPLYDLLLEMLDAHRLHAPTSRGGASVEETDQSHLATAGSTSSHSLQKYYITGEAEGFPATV

O=C(O)C(F)(F)C(F)(F)C(F)(F)C(F)(F)C(F)(F)C(F)(F)C(F)(F)C(F)(F)C(F)(F)C(F)F
inactive: [1] | [2] | [3] | [4] | [5] | [6] | [7] | [8] | [9]
active: DIO2 (gene 1734) 59.3 µM

OCC(F)(F)C(F)(F)C(F)(F)F
not listed: DIO2 (gene 1734) | [12] | [13] | [14] | [15] | [16]
inactive: all other assays above

COC(=O)CCC(F)(F)C(F)(F)C(F)(F)C(F)(F)F
inactive: [1] | [2] | [3] | [4] | [5] | [6] | [7] | [8] | [9]

CCN(Cc1cccc(S(=O)(=O)O)c1)c1ccc(C(=C2C=CC(=[N+](CC)Cc3cccc(S(=O)(=O)O)c3)C=C2)c2ccc(O)cc2S(=O)(=O)[O-])cc1
active: [12] 124 µM | [13] 100 µM | DIO2 (gene 1734) 48.5 µM
inactive: [14]

C=CC(=O)OCC(F)(F)C(F)(F)C(F)(F)C(F)(F)COC(=O)C=C
active: [1] 4.34 µM | [2] 4.76 µM | [10] 4.2 µM | [3] 4.18 µM | [11] 2.08 µM | [4] 4.18 µM | [5] 2.87 µM | [6] 4.2 µM | [8] 2.28 µM | [9] 4.19 µM | DIO2 (gene 1734) 12.8 µM
inactive: [7]

OCC(F)(F)C(F)(F)C(F)(F)C(F)F
not listed: DIO2 (gene 1734) | [11] | [12] | [13] | [14] | [15] | [16]
inactive: all other assays above

CNC(=S)NC
inactive: [15] | [16] | [13] | [14]

O=S(=O)(OCCOC(F)(F)F)C(F)(F)F
not listed: DIO2 (gene 1734) | [11] | [12] | [13] | [14] | [15] | [16]
inactive: all other assays above

O=C(O)C(F)(F)C(F)(F)C(F)(F)C(F)(F)C(F)(F)C(F)(F)C(F)(F)C(F)(F)C(F)(F)C(F)(F)C(F)(F)C(F)(F)F
active: DIO2 (gene 1734) 74.9 µM
